Consider 15 compounds from PubChem BioAssay (EPA / NIEHS).

Experiment [1] in a line: BSK_3C_SRB: Viability Assessment in the BioMAP Diversity Plus: 3C Assay (AID 2283023).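 Further: fitted both ways against DMSO so a hit may be signal rise or drop.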 The note with it: primary human endothelial cells (HUVEC). In short, it runs like this:
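Human umbilical vein endothelial cells in the 3C system, treated 24 h. Total protein measured by 0.1% sulforhodamine B staining after 10% TCA fixation, read at 560 nm; bidirectional fit versus DMSO.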

Read-out in experiment [2]: Matrix Metallopeptidase 1 (MMP1), MMP1 (gene 4312)
Briefly: BSK_BE3C_MMP1: BioMAP Diversity Plus: BE3C Assay for Matrix Metallopeptidase 1 (MMP1) Biomarker Activity (AID 2283024). The note with it: primary human bronchial epithelial cells; actives raise or lower the signal. In short, it runs like this:
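In this multiplexed primary-cell system, human bronchial epithelium received chemicals for 24 h before an ELISA for MMP1. Values reflect bidirectional fits normalised to the DMSO baseline.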

The nature of experiment [3]: BSK_3C_Vis: BioMAP Diversity Plus: 3C Assay for Morphology Visualization (AID 2283025).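 Further: fitted both ways so gain or loss versus DMSO counts.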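 On AC50: light microscopy image of cell morphology used as background control.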 The note with it: primary human endothelial cells (HUVEC). The method, boiled down: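 Light-microscopy morphology readout, 24 h exposure, human primary umbilical vein endothelium; analysed relative to DMSO with bidirectional fitting.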
Read-out in experiment [4]: Pselectin, SELP (gene 6403)
Briefly: BSK_4H_Pselectin: BioMAP Diversity Plus: 4H Assay for Pselectin Biomarker Activity (AID 2283026). The note with it: primary human endothelial cells (HUVEC); actives raise or lower the signal. The method, boiled down:
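Bidirectional fits against DMSO gave the endpoint. Cells: primary human umbilical vein endothelium, chemical-treated for 24 h before ELISA detection of P-selectin.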

The nature of experiment [5]: BSK_4H_SRB: Viability Assessment in the BioMAP Diversity Plus: 4H Assay (AID 2283027).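 Further: cells exposed to compound for 24 h before staining.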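 On AC50: curves fitted both ways versus DMSO so AC50 may be loss or gain.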 The following applies: primary human endothelial cells (HUVEC). The method, boiled down: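 Cytotoxicity read-out in primary human endothelial cells: after 24 h compound exposure, cells were TCA-fixed (10%), stained with 0.1% SRB and absorbance taken at 560 nm. Values fitted in both directions relative to DMSO.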

Experiment [6] can be described thus: BSK_BE3C_SRB: Viability Assessment in the BioMAP Diversity Plus: BE3C Assay (AID 2283028).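 On AC50: fitted both ways so AC50 may mark signal gain or loss versus DMSO.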 The note with it: primary human bronchial epithelial cells. The method, boiled down: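 Human bronchial epithelial primary cells in confluent culture, 24 h after chemical dosing; total protein by 0.1% SRB staining after 10% TCA fixation, read at 560 nm. Bidirectional fitting versus DMSO baseline.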

Read-out in experiment [7]: Thrombomodulin, THBD (gene 7056)
In words: BSK_3C_Thrombomodulin: BioMAP Diversity Plus: 3C Assay for Thrombomodulin Biomarker Activity (AID 2283029). The note with it: primary human endothelial cells (HUVEC); actives raise or lower the signal. The method, boiled down: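 In a multiplexed primary-cell system, human umbilical vein endothelium received chemical and was assayed 24 h later for thrombomodulin by ELISA. Parallel cultures were SRB-stained (0.1% SRB after 10% TCA fixation, read at 560 nm) to flag cytotoxicity.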

Read-out in experiment [8]: Urokinase-type plasminogen activator receptor (uPAR), PLAUR (gene 5329)
Briefly: BSK_4H_uPAR: BioMAP Diversity Plus: 4H Assay for Urokinase-type plasminogen activator receptor (uPAR) Biomarker Activity (AID 2283030). The following applies: primary human endothelial cells (HUVEC); actives raise or lower the signal. The method, boiled down:
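Human umbilical vein endothelial cells in the 4H system, 24 h after chemical dosing. Cell-surface uPAR measured by ELISA, fitted in both directions versus DMSO; cytotoxicity checked by SRB total protein in parallel cultures.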

Read-out in experiment [9]: Human Leukocyte Antigen - DR isotype (HLADR), HLA-DRA (gene 3122)
In words: BSK_BE3C_HLADR: BioMAP Diversity Plus: BE3C Assay for Human Leukocyte Antigen - DR isotype (HLADR) Biomarker Activity (AID 2283032). The note with it: primary human bronchial epithelial cells; actives raise or lower the signal. In short, it runs like this:
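BioMAP BE3C format: human bronchial epithelium, 24 h compound treatment, ELISA detection of HLA-DR, with bidirectional analysis relative to DMSO.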

Read-out in experiment [10]: Vascular endothelial growth factor receptor 2 (Homo sapiens) (UniProt P35968)
Briefly: BSK_4H_VEGFRII: BioMAP Diversity Plus: 4H Assay for Vascular endothelial growth factor receptor 2 (VEGFR2) Biomarker Activity (AID 2283031).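 On AC50: cell-surface VEGFR2 protein level quantified by ELISA.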 The following applies: primary human endothelial cells (HUVEC); actives raise or lower the signal. The method, boiled down:
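Primary human umbilical vein endothelial cells (4H system), 24 h exposure; cell-surface VEGFR2 measured by ELISA. Bidirectional fitting versus DMSO; cytotoxicity checked in parallel by SRB total-protein staining.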

Broadly, the AC50 is the midpoint of the concentration-response curve, whichever way the signal moves.

The source made the active and inactive calls. How the source made its calls: active means hit-call score of the fitted dose curve at least 0.9, where 1 is the maximum; inactive means score below 0.9.

As to `O=C(O)C1(c2ccc3c(c2)OC[C@H](Cc2ccc(-c4ccccc4)cc2)[C@H]3O)CCCC1`, the AC50 in experiment [1] is 28 µM (active); in experiment [2], 31.7 µM (active); in [4], 27.1 µM (active); in experiment [5], 20 µM (active); in experiment [6] it was 26.2 µM (active); in experiment [9], 7.34 µM (active). Besides, the result in experiment [3], in experiment [7] and in experiment [8] was inactive.

Turning to `O=[N+]([O-])c1ccc(Nc2ccccc2)cc1`, the outcome in experiment [1], in experiment [2], in experiment [3], in experiment [4], in experiment [5] and in [6] was inactive. The result in [7], in experiment [8] and in experiment [9] was inactive.

Regarding `CCCCOC(=O)COC(=O)c1ccccc1C(=O)OCCCC`, the result in [1], in [2], in experiment [4], in experiment [5], in experiment [6] and in experiment [7] was inactive. For the same compound, the outcome in [8], in [10] and in [9] was inactive.

Consider `CCOP(=O)(OCC)SCCSCC`, for which the outcome in [1], in [2], in experiment [3], in [4], in experiment [5] and in experiment [6] was inactive. Besides, the result in experiment [7], in experiment [8] and in experiment [9] was inactive.

As to `Oc1c(Cl)cc(Cl)cc1Cl`, the outcome in experiment [1], in experiment [2], in [3], in experiment [4], in [5] and in experiment [6] was inactive. The result in experiment [7], in experiment [8] and in [9] was inactive.

`O=c1oc2ccccc2c(O)c1C(CC(O)c1ccc(-c2ccc(Br)cc2)cc1)c1ccccc1` (stereo not given): the AC50 in experiment [1] is 10.7 µM (active); in experiment [2] it was 9.43 µM (active); in [3] it was 12.6 µM (active); in experiment [4], 6.34 µM (active); in [5] it was 12.7 µM (active); in experiment [6], 5.05 µM (active). Moreover, the AC50 in experiment [8] was 6.9 µM (active); in experiment [10], 5.2 µM (active); in [9] it was 5.4 µM (active). Besides, the outcome in [7] was inactive.

Turning to `O=C(CCl)NCO`, the result in experiment [1], in experiment [2], in experiment [3], in experiment [4], in [5] and in experiment [6] was inactive. Further, the outcome in experiment [7], in [8] and in [9] was inactive.

Turning to `[Cl][Sn]([c]1ccccc1)([c]1ccccc1)[c]1ccccc1`, the AC50 in [1] is 0.188 µM (active); in [2], 0.36 µM (active); in experiment [3], 0.176 µM (active); in experiment [4] it was 0.0641 µM (active); in experiment [5], 0.192 µM (active); in experiment [6], 0.146 µM (active). The AC50 in experiment [7] was 5 µM (active); in experiment [8], 0.205 µM (active); in [9], 0.0934 µM (active).

`O=[N+]([O-])c1cccc2ccccc12`: the outcome in [1], in experiment [2], in [3], in [4], in [5] and in [6] was inactive. The result in [7], in experiment [8], in [10] and in experiment [9] was inactive.

Take `O=C(N[C@H]1CN2CCC1CC2)c1ccc2c(c1)OCCO2`: the result in experiment [1], in [2], in experiment [3], in experiment [4], in experiment [5] and in experiment [6] was inactive. In addition, the outcome in [7], in experiment [8], in experiment [10] and in experiment [9] was inactive.

Turning to `CC(C=O)Cc1ccc2c(c1)OCO2` (stereo not given), the outcome in [1], in [2], in experiment [4], in experiment [5], in experiment [6] and in [7] was inactive. The outcome in experiment [8], in experiment [10] and in experiment [9] was inactive.

As to `Cc1c([N+](=O)[O-])c(C)c([N+](=O)[O-])c(C(C)(C)C)c1[N+](=O)[O-]`, the figures for the AC50 in [1], in experiment [2] and in experiment [3] were 20 µM (active), 7.08 µM (active) and 37.4 µM (active), respectively. Besides, the outcome in experiment [4], in [5], in experiment [6], in experiment [7], in experiment [8] and in [10] was inactive. In [9], the outcome was inactive.

Consider `CCCCN(CCCC)C(=S)[S-].CCCCN(CCCC)C(=S)[S-].[Ni+2]`, for which the result in experiment [1], in [2], in experiment [3], in experiment [4], in experiment [5] and in experiment [6] was inactive. The result in experiment [7], in [8] and in [9] was inactive.

For `Cc1cc(Cl)ccc1OC(C)C(=O)O` (stereo not given), the result in experiment [1], in experiment [2], in [4], in experiment [5], in [6] and in experiment [7] was inactive. In addition, the outcome in experiment [8], in experiment [10] and in experiment [9] was inactive.

For `Cc1ccccc1OP(=O)(Oc1ccccc1)Oc1ccccc1`, the AC50 in experiment [1] was 35.8 µM (active); in experiment [2], 6.66 µM (active); in experiment [3], 11.6 µM (active); in experiment [4], 20 µM (active); in experiment [5] it was 20 µM (active); in experiment [8], 32.2 µM (active). Further, the AC50 is 20 µM (active) in [10] and 11.5 µM (active) in [9]. The result in experiment [6] and in experiment [7] was inactive.
